CBFb-RUNX1 inh – CBF-beta/RUNX1 interaction disruption; Q01196+Q13951; Potency, µM (series often up to 59.8 µM), inactives show at the top dose activity, negative = inhibition, actives largely listed as inhibitors; AlphaScreen CBFb-His/RUNX1-biotin binding, biochemical; 230,000 tested, under 10 active; AID 1477; active = well fitted curve in the direction sought with a large enough effect; inconclusive = small, poorly fitted or top-dose-only effect, or another doubt; inactive = no such curve, though single readings can be large; an effect the other way counts as inactive or inconclusive; note: % of control where 0% means no effect
Target sequence (Q01196 whole entry, looked up): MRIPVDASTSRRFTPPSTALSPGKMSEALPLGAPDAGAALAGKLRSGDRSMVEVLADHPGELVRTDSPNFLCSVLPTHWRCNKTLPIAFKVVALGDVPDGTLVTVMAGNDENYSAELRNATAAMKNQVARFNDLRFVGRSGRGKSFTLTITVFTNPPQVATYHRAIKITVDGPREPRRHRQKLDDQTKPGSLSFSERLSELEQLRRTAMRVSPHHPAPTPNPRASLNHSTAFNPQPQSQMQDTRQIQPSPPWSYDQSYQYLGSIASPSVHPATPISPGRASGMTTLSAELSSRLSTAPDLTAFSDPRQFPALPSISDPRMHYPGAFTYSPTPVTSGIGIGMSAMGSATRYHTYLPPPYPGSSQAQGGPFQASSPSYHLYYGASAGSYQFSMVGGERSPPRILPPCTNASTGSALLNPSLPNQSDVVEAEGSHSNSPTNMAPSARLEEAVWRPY
Target sequence (Q13951 whole entry, looked up): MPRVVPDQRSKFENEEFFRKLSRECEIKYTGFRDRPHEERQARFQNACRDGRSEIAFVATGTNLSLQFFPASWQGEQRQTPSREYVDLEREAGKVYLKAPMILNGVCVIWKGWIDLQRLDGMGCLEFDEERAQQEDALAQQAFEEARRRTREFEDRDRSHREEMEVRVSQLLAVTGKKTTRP
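AlphaScreen proximity signal reports loss of binding between His-tagged CBF-beta and biotin-labelled RUNX1, each at 30 nM. Proteins are pre-associated for 20 minutes, compounds added for 15 minutes, then beads for 90 minutes, all at ambient temperature.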
JMJD2E inh – JMJD2E (human) inhibition; Potency, µM (top dose mostly 57.1 µM), for inactives: top-dose activity change, negative = inhibition, most hits filed as inhibitors; hit rate 1.6% among 230,000; AID 2147; B2RXH2; JMJD2E catalytic domain, FDH-coupled NADH fluorescence (FDH is formaldehyde dehydrogenase);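 note: potency is the fitted concentration of half-maximal effect; 0% = wells with enzyme and -100% = buffer wells without enzyme; nearly all actives have a fitted effect of over 50% in size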
ALDH1A1 inh – ALDH1A1 (human) enzyme inhibition | Purified ALDH1A1, NADH fluorescence, propionaldehyde substrate | Potency, µM (titrated, usually from 75.3 µM), inactives show at the top dose activity, negative = inhibition, usual class: inhibitors | hit rate 7.3% among 220,000 | AID 1030;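 note: potency is the fitted concentration of half-maximal effect; plate controls were no enzyme wells and a reference inhibitor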
HTT ATP protect – cytoprotection in Huntington HTT-Q103 PC12 cell model; PC12 HTT-Q103 induced, cytoprotection, ATP luminescence, 40 h; Potency, µM (titrated, usually from 56.4 µM), inactives show cytoprotection (ATP increase), most hits filed as activators; hit rate 0.14% among 230,000; active = well fitted curve in the direction sought with a large enough effect; inconclusive = small, poorly fitted or top-dose-only effect, or another doubt; inactive = no such curve, though single readings can be large; an effect the other way counts as inactive or inconclusive; note: potency is the fitted concentration of half-maximal effect; % of control where 0% means no effect; nearly all actives have a fitted effect of over 45% in size
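Rat PC12, Q103 Htt exon1-GFP fusion, ecdysone promoter; tebufenozide inducer 100 nM final; compound titration; qHTS, 1500 cells/well; ATPlite luminescent read.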
HTT aggregate – reduces HttQ103-GFP aggregates in PC12 cells; PC12 HttQ103-GFP aggregates, Acumen cytometry, 40 h; Potency, µM (top dose mostly 46.1 µM), inactives show at the highest dose activity change, negative = inhibition, usual class: inhibitors; hit rate 1.1% among 220,000; AID 1688; active = well fitted curve in the direction sought with a large enough effect; inconclusive = small, poorly fitted or top-dose-only effect, or another doubt; inactive = no such curve, though single readings can be large; an effect the other way counts as inactive or inconclusive; note: potency is the fitted concentration of half-maximal effect; % is set by controls: 0 for no effect and ±100 for the full control effect; nearly all actives have a fitted effect of over 60% in size
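PC12 cells stably carrying ecdysone-inducible HTT exon 1 Q103–GFP were induced with tebufenozide (100 nM final) and treated with library compounds in titration. GFP aggregates in lysates were counted by laser scanning cytometry.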
HPGD inh – HPGD (human) dehydrogenase inhibition. P15428. purified HPGD, NADH fluorescence kinetic, PGE2 substrate. Potency, µM, for inactives: top-dose activity change, negative = inhibition, most hits filed as inhibitors. hit rate 4.3% among 150,000; note: potency is the fitted concentration of half-maximal effect; % is set by controls: 0 for no effect and ±100 for the full control effect
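20 nM HPGD preincubated 15 min at room temperature with compound in 50 mM Tris-HCl pH 8, 0.01% Tween 20. Started with 1 mM NAD+ and 30 uM prostaglandin E2; NADH fluorescence (360/450 nm) read 5 times over 30-s intervals, last minus first.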
Starred values were filed as active, the others as inactive; [ ] = dose if it differs, or a comment. Shown are actives, neighbours in structure and some others; about 9.8% of the full set was active somewhere. Unless noted, calls come from the whole dose curve; as a rule, active = well fitted inhibition curve with a large enough effect (not every such curve was filed as active); inconclusive = small, poorly fitted or top-dose-only effect, or another doubt; inactive = no such curve, though single readings can be large or run the other way.

For CC1=NN(c2ccc(Br)cc2)C(=O)/C1=C/c1cccs1 the results were CBFb-RUNX1 inh -9%, JMJD2E inh -16%, ALDH1A1 inh 2.2µM*, HTT ATP protect 1%, HTT aggregate 8% and HPGD inh 14µM*.
For Clc1ccccc1-c1nc2nc3ccccc3nc2n1-c1ccc2c(c1)OCO2 the results were CBFb-RUNX1 inh -4%, JMJD2E inh inconclusive, ALDH1A1 inh 11µM*, HTT aggregate 16% and HPGD inh -16%.
For O=[N+]([O-])c1ccc(N2CCCCC2)c(-c2nn[nH]n2)c1 the results were CBFb-RUNX1 inh 1%, JMJD2E inh -22% and ALDH1A1 inh -8%.
O=C(Nc1nc(-c2ccco2)c(-c2ccco2)s1)C1CC(=O)N(c2ccc3c(c2)OCCO3)C1 (configuration not stated) was read as JMJD2E inh inconclusive, ALDH1A1 inh 1.1µM*, HTT ATP protect -27%[10 µM], HTT aggregate 3% and HPGD inh inconclusive.
C/C(=N\NC(=O)C12CCC(C)(C(=O)O1)C2(C)C)c1ccccc1O (configuration not stated) was read as CBFb-RUNX1 inh 2%, JMJD2E inh 8.9µM*, HTT ATP protect 29%[10 µM] and HTT aggregate -13%[9.22 µM].
For COc1cc2c(cc1OC)C(CC#N)=NC(C)(C)C2 the results were CBFb-RUNX1 inh -4%, JMJD2E inh 59%, ALDH1A1 inh 2µM*, HTT ATP protect -12%[10 µM], HTT aggregate inconclusive and HPGD inh -11%.
`Cc1ccc(C)c(NNC(=O)C(=O)NNc2cc(C)ccc2C)c1` gave CBFb-RUNX1 inh -1%, JMJD2E inh -15%, HTT ATP protect 2%[10 µM] and HTT aggregate 22%[9.22 µM].
Screening C/C(=N\NC(=O)CCc1ccccc1)C1C(=O)c2ccccc2C1=O returned CBFb-RUNX1 inh -11%, JMJD2E inh inconclusive, ALDH1A1 inh -4%, HTT ATP protect 21%[10 µM] and HTT aggregate 5%[9.22 µM].
Screening COc1ccc(OCCSc2nc3ccccc3n2CC(=O)O)cc1 returned CBFb-RUNX1 inh 1%, JMJD2E inh 2%, ALDH1A1 inh 5%, HTT ATP protect -12%, HTT aggregate 2% and HPGD inh -4%.
`O=C(CNC(=O)c1ccc(S(=O)(=O)N2CCCC2)cc1)N/N=C/c1ccc(Cl)cc1` gave CBFb-RUNX1 inh 8%, JMJD2E inh -2%, ALDH1A1 inh 17%, HTT ATP protect -9%[10 µM], HTT aggregate -1% and HPGD inh 0%.
For Cc1ccc(/C=C/C(=O)Nc2ccc([N+](=O)[O-])cc2)o1 the results were CBFb-RUNX1 inh 6%, JMJD2E inh 1%, ALDH1A1 inh 12µM*, HTT ATP protect -11% and HTT aggregate 0%.
Screening O=Cc1ccc(-c2ccc(F)cc2)o1 returned CBFb-RUNX1 inh -5%, JMJD2E inh inconclusive, ALDH1A1 inh 1.4µM*, HTT ATP protect -16% and HTT aggregate -1%.
`C=C(CO)C1Cc2c(ccc3c(=O)c4c(oc23)COc2cc(OC)c(OC)cc2-4)O1` (configuration not stated) gave CBFb-RUNX1 inh -25%[21.7 µM], JMJD2E inh -22%, ALDH1A1 inh -11%, HTT ATP protect -21%[1.9 µM] and HPGD inh -4%.
`CCOC(=O)N1CCN(C(=O)c2ccc(N(Cc3ccccc3)S(C)(=O)=O)cc2)CC1` gave CBFb-RUNX1 inh 0%, JMJD2E inh 8%, ALDH1A1 inh -1%, HTT ATP protect 10%, HTT aggregate -11% and HPGD inh -7%.
CN(C)c1cc[n+](Cc2c(Cl)cccc2Cl)cc1 was read as CBFb-RUNX1 inh -2%, JMJD2E inh 10%, ALDH1A1 inh 4%, HTT ATP protect -39%[10 µM], HTT aggregate 8.9µM* and HPGD inh 1%.
For C[N+]1(CCN2C(=O)C3CC=C(Cl)CC3C2=O)CCOCC1 (configuration not stated) the results were CBFb-RUNX1 inh 4%, JMJD2E inh 0%, ALDH1A1 inh -2%, HTT ATP protect -10% and HTT aggregate -3%.
C/C(=N\Nc1ccc(S(=O)(=O)Nc2ccccc2)cc1[N+](=O)[O-])c1ccncc1 was read as CBFb-RUNX1 inh -2%, JMJD2E inh 19%, ALDH1A1 inh 2%, HTT ATP protect -57% and HTT aggregate 6%.
`CCOC(=O)c1ccc(N=c2scc(C)n2CC)cc1` gave CBFb-RUNX1 inh -21%, JMJD2E inh -10%, ALDH1A1 inh inconclusive, HTT ATP protect 43%[10 µM] and HTT aggregate 12%.
`S=c1nc(-c2sccc2OCc2ccc(Cl)cc2Cl)[nH][nH]1` gave CBFb-RUNX1 inh -2%, JMJD2E inh inconclusive, ALDH1A1 inh -2%, HTT ATP protect 32%[10 µM] and HTT aggregate 10%.
For O=S(=O)(c1ccc(OCC(O)CNC23CC4CC(CC(C4)C2)C3)c(Cl)c1)N1CCOCC1 (configuration not stated) the results were CBFb-RUNX1 inh 7%, JMJD2E inh 3%, ALDH1A1 inh 1%, HTT ATP protect -41% and HTT aggregate 4%.
COc1ccc(S(=O)(=O)Nc2cccc(SC)c2)cc1OC was read as CBFb-RUNX1 inh -1%, JMJD2E inh 2%, ALDH1A1 inh 0%, HTT ATP protect 5%[10 µM], HTT aggregate 0.71µM* and HPGD inh 5%.
`CCOC(=O)C(CCCCC(NC(C)=O)(C(=O)OCC)C(=O)OCC)(NC(C)=O)C(=O)OCC` gave CBFb-RUNX1 inh 6%, JMJD2E inh 0%, HTT ATP protect -2%[10 µM] and HTT aggregate 6%[9.22 µM].
For O=C(CC(Nc1ccc(Cl)cc1Cl)C(=O)O)c1ccccc1 (configuration not stated) the results were CBFb-RUNX1 inh 3%, JMJD2E inh 4%, HTT ATP protect 6%[10 µM] and HTT aggregate 14%[9.22 µM].
For O=C(CSc1nnc(-c2cnccn2)n1Cc1ccco1)c1ccccc1 the results were CBFb-RUNX1 inh 0%, JMJD2E inh 4%, ALDH1A1 inh -2%, HTT ATP protect -4%, HTT aggregate 4% and HPGD inh 16µM*.
`O=C(NC(=S)Nc1ccc(Oc2ccccc2)cc1)c1ccc(Cl)cc1` gave CBFb-RUNX1 inh -19%, JMJD2E inh 8%, ALDH1A1 inh 14µM*, HTT ATP protect inconclusive, HTT aggregate inconclusive and HPGD inh -14%.
CCOC(=O)N1CCN(C(=O)C2CCN(S(=O)(=O)c3ccc(OC)cc3)CC2)CC1 was read as CBFb-RUNX1 inh 2%, JMJD2E inh 12%, ALDH1A1 inh 1%, HTT ATP protect 5%[10 µM] and HTT aggregate 5%[9.22 µM].
Screening CCN(CC)c1ccc(N)cc1S(=O)(=O)Nc1ccccc1OC returned CBFb-RUNX1 inh -7%, JMJD2E inh -14%, HTT ATP protect 26%[10 µM] and HTT aggregate 13%[9.22 µM].
Screening O=C(C1CCCCC1)N1CC(=O)N2CCc3ccccc3[C@@H]2C1 returned CBFb-RUNX1 inh 1%[21.7 µM], JMJD2E inh -1%[25.5 µM], ALDH1A1 inh inconclusive, HTT ATP protect -61%, HTT aggregate 38% and HPGD inh -9%.
